# Assay results taken from PubChem BioAssay (NCI).
# About 79,000 compounds went through this panel and 15% of them were active in at least one assay; those are over-represented in the sample as a whole. Active and inactive are the calls of the source. Cut-off read from the data, not from the text of the source: active = growth inhibition above about 70%; inactive = the rest.
# Experiment: NCI Yeast Anticancer Drug Screen. Data for the bub3 strain (AID 167)
# Conditions: S. cerevisiae bub3 mutant strain, at 50.0 µM, active compounds read high
# In short: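 Yeast carrying a defined mutation is treated with each compound, and growth is compared with that of vehicle-exposed cells to give inhibition.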
row,SMILES,growth inhibition
1,COc1ccc2c(c1)[C@@]13CCCC[C@H]1[C@@H](C2)N(C)CC3=O,3% (inactive)
2,O=C([CH-]C(=O)c1ccccc1)c1ccccc1.[CH2-]C.[CH2-]C.[Tl+3],60.1% (inactive)
3,N#C[CH2][Sn]([c]1ccccc1)([c]1ccccc1)[c]1ccccc1,98.5% (active)
4,COc1c(O)cc2c(c1OC)-c1ccc(SC)c(=O)cc1C(NC(C)=O)CC2 (stereo unspecified),1.95% (inactive)
5,C1CN([PH+](N2CC2)N2CC2)CCO1.C1CN([PH+](N2CC2)N2CC2)CCO1.[Cl][Pt][Cl],-3.35% (inactive)

# Experiment: NCI Yeast Anticancer Drug Screen. Data for the mlh1 rad18 strain (AID 175)
# Conditions: S. cerevisiae mlh1 rad18 strain growth inhibition; at 50.0 µM; active compounds read high
# In short: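 Cells of a genetically altered yeast strain, deficient in DNA damage repair, were treated with compound. Their growth was then compared with that of vehicle-treated cultures to give inhibition.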
row,SMILES,growth inhibition
1,CCCN(C)C(C)(C)C(=O)c1ccccc1,-8.1% (inactive)
2,Cc1ccc(S(=O)(=O)OC2CN3CCC2CC3)cc1 (stereo unspecified),51.5% (inactive)
3,O=C(Nc1ccccc1F)C(Cl)(Cl)Cl,26.2% (inactive)
4,NC1CC(O)C(O)CC1c1ccc2c(c1)OCO2 (stereo unspecified),-17.2% (inactive)
5,COc1ccc2c(c1)[C@@]13CCCC[C@H]1[C@@H](C2)N(C)CC3=O,-48% (inactive)
6,COC1OCC(N=[N+]=[N-])C(OC)C1O (stereo unspecified),-1.8% (inactive)
7,O=C([CH-]C(=O)c1ccccc1)c1ccccc1.[CH2-]C.[CH2-]C.[Tl+3],55.1% (inactive)
8,CC1OC(O[C@@H]2C=C3CC[C@@H]4[C@H](CC[C@]5(C)[C@@H](c6ccc(=O)oc6)CC[C@]45O)[C@@]3(C)CC2)C(O)C(OC2OC(CO)C(O)C(O)C2O)C1O (stereo partly specified),8.6% (inactive)
9,CC1(C)OC2OCCC(N=[N+]=[N-])C2O1 (stereo unspecified),-4.4% (inactive)
10,CC(C)=CCC/C(C)=N\N=C(N)N,-15.6% (inactive)
11,C[C@]12CC[C@@H]3C4=CC(=O)CC[C@@H]4CC[C@H]3[C@@H]1CC[C@@H]2O,-2.75% (inactive)
12,CN1CCc2cc3c(cc2[C@H]1[C@@H]1OC(=O)c2c1ccc1c2OCO1)OCO3,-41% (inactive)
13,COc1cc(C=C2C(=O)NC(=S)NC2=O)cc(OC)c1OC,-0.95% (inactive)
14,Nc1nc(N)c2[nH]c(N)nc2n1,-55.3% (inactive)
15,C[C@]12CC[C@@H](O)C[C@H]1[C@@H](O)C[C@@H]1[C@@H]2CC[C@]2(C)C(=O)CC[C@@H]12,-11.1% (inactive)
16,C=[CH][Sn]([CH]=C)([c]1ccccc1)[c]1ccccc1,12.3% (inactive)
17,CNC(=O)c1[nH]cnc1/N=N/N(C)N,89.3% (active)
18,NC(Cc1ccccc1)c1nn[nH]n1 (stereo unspecified),-19.3% (inactive)

row,SMILES,growth inhibition
1,CC(C)OP(=O)(OCCCO)C(Cl)Cl (stereo unspecified),0.75% (inactive)
2,C[C@]12CC[C@H]3[C@@H](CC[C@H]4N(CCCl)CCC[C@]34C)[C@@H]1CC[C@@H]2O,76.3% (active)
3,O=P(O)(O)c1ccccc1,4.65% (inactive)
4,N#C[CH2][Sn]([c]1ccccc1)([c]1ccccc1)[c]1ccccc1,98.9% (active)
5,CCC1(CCNC(=O)CCl)C(=O)NC(=O)NC1=O,-8.6% (inactive)
6,O=c1c2ccccc2nc(-c2ccccc2Cl)n1-c1nnc(C(F)(F)F)s1,-6.5% (inactive)
7,C/C(=N\N=C(N)N)C(CN(C)C)C(c1ccccc1)c1c(O)c2ccccc2oc1=O (stereo unspecified),16.8% (inactive)
8,C1=CC2C=CC(C=C1)[PH+]2c1ccccc1.[C-]#[O+].[C-]#[O+].[C-]#[O+].[C-]#[O+].[C-]#[O+].[Cr] (stereo unspecified),-9.35% (inactive)
9,O=C(O)C(Cl)Cl,9.45% (inactive)
10,C[n+]1ccc2ccccc2c1-c1c2ccccc2cc[n+]1C,6.05% (inactive)
11,O=[N+]([O-])c1ccc2sc3ccccc3c2c1,58.8% (inactive)
12,COc1c(O)cc2c(c1OC)-c1ccc(SC)c(=O)cc1C(NC(C)=O)CC2 (stereo unspecified),23.9% (inactive)
13,O=P(O)(NCCCl)NCCCl,-39.5% (inactive)
14,CC(=O)O[C@H]1C(=O)[C@@]2(C)[C@H]([C@H](OC(=O)c3ccccc3)[C@@]3(O)C[C@H](O)C(C)=C1C3(C)C)[C@]1(OC(C)=O)CO[C@@H]1C[C@@H]2O,-0.15% (inactive)
15,C1CN([PH+](N2CC2)N2CC2)CCO1.C1CN([PH+](N2CC2)N2CC2)CCO1.[Cl][Pt][Cl],22.7% (inactive)
16,CC(=O)Nc1cc([As](=O)(O)O)ccc1O,33.8% (inactive)
17,COC(=O)C1=C(O)C(C(=O)OC)C2/C(=[N+](/[O-])O)c3c(cc([N+](=O)[O-])cc3[N+](=O)[O-])C1C2[N+](=O)[O-] (stereo unspecified),90.7% (active)
18,c1cc2c(cc1NC1=NCCO1)CCC2,-0.65% (inactive)
